In PubChem BioAssay AID588446 (NMMLSC, 2011):
Active and inactive are the calls of the source.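 How the source made its calls: active means dose fit with top-dose inhibition above 36% and EC50 error under a fifth of EC50, and EC50 under 30 µM; inactive means the rest.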

biological target: Integrin alpha-4 (Homo sapiens) (UniProt P13612); assay: VLA-4 ligand competition with LDV-FITC, dose response, orthogonal assay, cell-based, plate-based, flow cytometry, set 2 (AID 588446); conditions: cells, LDV-FITC binding displacement; series mostly up to 66.7 µM
Sequence (P13612 whole entry, looked up): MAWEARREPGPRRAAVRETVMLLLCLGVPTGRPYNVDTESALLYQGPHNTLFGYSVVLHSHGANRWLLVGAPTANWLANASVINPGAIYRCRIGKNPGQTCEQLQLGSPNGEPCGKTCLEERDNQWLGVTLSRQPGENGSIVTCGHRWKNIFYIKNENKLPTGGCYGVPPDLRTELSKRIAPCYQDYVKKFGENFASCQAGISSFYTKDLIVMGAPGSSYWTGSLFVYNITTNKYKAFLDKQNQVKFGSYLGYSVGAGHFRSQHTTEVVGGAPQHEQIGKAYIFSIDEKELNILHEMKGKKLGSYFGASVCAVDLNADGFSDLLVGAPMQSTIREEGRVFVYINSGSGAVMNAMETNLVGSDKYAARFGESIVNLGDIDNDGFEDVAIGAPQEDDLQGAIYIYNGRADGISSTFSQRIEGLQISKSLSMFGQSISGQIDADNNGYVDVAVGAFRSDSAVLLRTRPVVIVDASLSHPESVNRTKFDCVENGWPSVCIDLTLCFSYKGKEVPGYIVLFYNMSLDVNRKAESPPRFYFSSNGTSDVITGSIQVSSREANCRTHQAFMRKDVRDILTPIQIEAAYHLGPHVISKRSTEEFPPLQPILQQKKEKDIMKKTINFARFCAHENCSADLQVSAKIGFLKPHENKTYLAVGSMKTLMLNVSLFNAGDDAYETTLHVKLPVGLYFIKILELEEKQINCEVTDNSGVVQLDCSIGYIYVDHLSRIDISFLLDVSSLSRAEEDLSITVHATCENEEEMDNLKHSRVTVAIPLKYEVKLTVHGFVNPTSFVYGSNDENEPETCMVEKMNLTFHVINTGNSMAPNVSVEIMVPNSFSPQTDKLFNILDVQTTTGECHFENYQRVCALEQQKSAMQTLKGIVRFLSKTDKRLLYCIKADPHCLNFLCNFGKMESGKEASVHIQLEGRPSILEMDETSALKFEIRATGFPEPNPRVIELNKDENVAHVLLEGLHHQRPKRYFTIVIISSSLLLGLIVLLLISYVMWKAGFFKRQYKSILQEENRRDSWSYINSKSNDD

outcome, inactive:
COc1ccc(-c2nn(Cc3ccccc3)cc2C(=O)N2CCC2)cc1
CCOCCn1c(C2CC(=O)N(c3ccccc3)C2)nc2ccccc21 (centres undefined)
COc1ccc(C2CCCN2C(=O)c2sccc2C)cc1OC (centres undefined)
Cc1nc2ccccc2n1CCc1noc(COc2ccccc2)n1
COc1cc(OCc2ccccc2)ccc1CN1CCN(C)CC1
CCn1c(C2CC(=O)N(CCc3ccccc3)C2)nc2ccccc21 (centres undefined)
CCN1CC(c2nc3ccccc3n2CCOc2ccccc2)CC1=O (centres undefined)
COCC(=O)N1CCC2(CCCN(CCc3ccccc3)C2=O)C1 (centres undefined)
Cc1cc(C(=O)N2CCCC2c2ccc3c(c2)OCCO3)sc1C (centres undefined)
